Experimental data: the supplement of paper PMC11624193, “Coupling cellular drug-target engagement to downstream pharmacology with CeTEAM” (Nature Communications, 2024)

Target: PARP1 L713F-nLuc biosensor (HCT116) (UniProt P09874)
Test: PARP1 L713F-nLuc/akaLuc ratio relative to DMSO control (biosensor stabilization) (fold change); higher = more PARP1 biosensor stabilization (target engagement / stabilizer), active = hit call of the paper
Conditions: stock concentration (mM; final µM = stock mM x 1): 10; 24 h;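 active = log2 fold change beyond 2 SD from the library mean after excluding viability outliers; inactive = within 2 SD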

Chain of PARP1 L713F-nLuc biosensor (HCT116) (P09874 whole entry L713F, looked up): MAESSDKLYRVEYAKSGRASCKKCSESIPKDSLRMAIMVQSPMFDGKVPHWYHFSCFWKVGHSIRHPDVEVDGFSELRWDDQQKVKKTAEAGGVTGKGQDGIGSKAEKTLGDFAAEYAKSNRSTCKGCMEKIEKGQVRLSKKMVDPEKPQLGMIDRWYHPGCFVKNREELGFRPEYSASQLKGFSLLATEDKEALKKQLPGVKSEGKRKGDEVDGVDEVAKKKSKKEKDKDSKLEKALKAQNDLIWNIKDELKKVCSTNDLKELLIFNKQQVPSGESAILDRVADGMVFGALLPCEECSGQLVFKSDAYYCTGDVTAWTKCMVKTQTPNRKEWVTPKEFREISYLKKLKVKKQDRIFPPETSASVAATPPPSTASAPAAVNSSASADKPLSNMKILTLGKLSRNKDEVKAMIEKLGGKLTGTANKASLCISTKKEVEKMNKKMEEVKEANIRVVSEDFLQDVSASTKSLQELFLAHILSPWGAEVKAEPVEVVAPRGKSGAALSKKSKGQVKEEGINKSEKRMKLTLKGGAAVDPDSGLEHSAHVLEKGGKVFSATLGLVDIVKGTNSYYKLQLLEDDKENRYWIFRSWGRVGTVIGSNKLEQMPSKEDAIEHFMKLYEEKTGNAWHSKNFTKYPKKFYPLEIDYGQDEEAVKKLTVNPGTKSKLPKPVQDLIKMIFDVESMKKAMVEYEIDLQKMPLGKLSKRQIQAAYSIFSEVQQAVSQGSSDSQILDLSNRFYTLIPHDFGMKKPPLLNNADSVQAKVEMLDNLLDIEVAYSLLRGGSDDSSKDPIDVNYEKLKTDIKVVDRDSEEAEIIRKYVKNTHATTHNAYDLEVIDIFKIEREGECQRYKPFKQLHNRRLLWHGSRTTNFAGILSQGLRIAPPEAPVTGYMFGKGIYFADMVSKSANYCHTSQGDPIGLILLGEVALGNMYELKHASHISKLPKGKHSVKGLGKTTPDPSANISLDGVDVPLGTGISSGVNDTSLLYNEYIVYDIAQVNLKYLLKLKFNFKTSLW

Structure (SMILES)	PARP1 L713F-nLuc/akaLuc ratio
O=C(NCCCNC(=O)Nc1cccc(C2=NCCN2)c1)Nc1cccc(C2=NCCN2)c1 [p32 Inhibitor M36]	1.09 (inactive)
CN1CCN(CCOc2cc(OC3CCOCC3)c3c(Nc4c(Cl)ccc5c4OCO5)ncnc3c2)CC1 [Saracatinib (AZD0530)]	0.92 (inactive)
COC1CCN(C(=O)c2cc(Cc3n[nH]c(=O)c4ccccc34)ccc2F)CC1	7.52 (active)
Cc1cc2c(F)c(Oc3ncnn4cc(OC[C@@H](C)O)c(C)c34)ccc2[nH]1	0.898 (inactive)
COC(=O)Nc1nc2cc(Sc3ccccc3)ccc2[nH]1 [Fenbendazole]	2.66 (inactive)
Cc1nc(N)nc(N)c1-c1ccc(Cl)c(Cl)c1 [Metoprine]	0.685 (inactive)
COc1c(O)cc2oc(-c3ccccc3)cc(=O)c2c1O [Oroxylin A]	0.838 (inactive)
Nc1ncn([C@H]2C[C@H](O)[C@@H](CO)O2)c(=O)n1 [Decitabine]	3.01 (active)
COc1cc(C)c(/C=C/C(C)=C/C=C/C(C)=C/C(=O)O)c(C)c1C [Acitretin]	0.747 (inactive)
Cc1cc(Nc2ccc(NC(=O)c3ccc(Nc4ccnc5ccccc45)cc3)cc2)nc(N)n1	1.38 (inactive)
COc1ccc(C(=C2C(=O)Nc3ccccc32)c2ccc(OC)cc2)cc1	0.833 (inactive)
CC[C@H](CO)Nc1nc(NCc2ccccc2)c2ncn(C(C)C)c2n1 [Roscovitine (Seliciclib,CYC202)]	0.975 (inactive)
O=C(/C=C/c1ccc(O)c(O)c1)O[C@@H]1C[C@](O)(C(=O)O)C[C@@H](O)[C@H]1O [Chlorogenic acid]	1.16 (inactive)
O=C(O)c1ccc2c(c1)nc(Nc1cccc(Cl)c1)c1ccncc12 [Silmitasertib (CX-4945)]	0.822 (inactive)
CCC(Sc1nnc2c(n1)[nH]c1ccccc12)C(=O)N1c2ccccc2Sc2ccccc21 (stereo not drawn) [Inauhzin]	0.33 (active)
Nc1nc2cc(CC[C@H]3C[C@@H](n4ccc5c(N)ncnc54)[C@H](O)[C@@H]3O)ccc2cc1Br	0.465 (inactive)
O=c1[nH]c(CSC2CCC(O)CC2)nc2cc(OCC3CC3)cc(F)c12 (stereo not drawn)	1.21 (inactive)
O=C(O)CCCCC(CCSCc1ccccc1)SCc1ccccc1 (stereo not drawn)	1.06 (inactive)
CC1(C)Oc2cc(N3CCN(C(=O)OCc4ccccc4)CC3)c([N+](=O)[O-])cc2-c2c1cnn2-c1ccc(C(=O)O)cc1 [Lin28-let-7a antagonist 1]	0.959 (inactive)

Structure (SMILES)	PARP1 L713F-nLuc/akaLuc ratio
COc1cc(C(=O)N2C[C@H](N)CC[C@@H]2C)cc2nc(-c3cc4cccnc4n3CC3CC3)n(C)c12 [BMS-P5 (free base)]	0.878 (inactive)
C[C@@H]1CCN(C(=O)CC#N)C[C@@H]1N(C)c1ncnc2[nH]ccc12 [Tofacitinib]	0.723 (inactive)
O=C(O)c1ccc2c(c1)nc(NC(=O)c1ccccc1)n2CCCc1ccccc1	1.26 (inactive)
N#Cc1ccc(C(c2ccc(C#N)cc2)n2cncn2)cc1 [Letrozole]	1.4 (inactive)
Cc1cc(C)c(CN2CCc3c(Cl)cc(-c4c(C)noc4C)c(Cl)c3C2=O)c(=O)[nH]1	0.881 (inactive)
CNC(=O)CN1CCC(Oc2cc3c(Nc4cccc(Cl)c4F)ncnc3cc2OC)CC1 [Sapitinib (AZD8931)]	0.797 (inactive)
Cc1cc(Nc2cc(CN3CCOCC3)c3nc(C)c(Cc4ccc(Cl)cc4F)n3n2)n[nH]1	1.18 (inactive)
O=C(CCCCCCC(=O)NO)NO [Suberoyl bis-hydroxamic acid]	0.788 (inactive)
NC(=O)c1ncn(C2OC(CO)C(O)C2O)c1N (stereo not drawn) [AICAR (phosphate)]	1.04 (inactive)
COc1ccc2c(c1)c(C(=O)Nc1cc(C(=O)OC(C)(C)C)ccc1F)cn2C(C)=O	0.714 (inactive)
O=C1CCc2ccccc2O1 [Dihydrocoumarin]	0.769 (inactive)
COc1cc2c(NC3CCN(C)CC3)nc(N3CCCN(C)CC3)nc2cc1OCCCN(C)C	0.782 (inactive)
COc1cc2nc(N3CCCC3)nc(NCCCCCN3CCCC3)c2cc1OC	0.881 (inactive)
CCCc1cc(C)[nH]c(=O)c1CNC(=O)c1cc(-c2ccc(N3CCN(C)CC3)nc2)nc2c1cnn2C(C)C	1.04 (inactive)
O=C(O)CNC(=O)c1nc(Cl)c2ccccc2c1O	0.618 (inactive)
C=CC(=O)Nc1cc(Nc2nccc(-c3cn(C)c4ccccc34)n2)c(OC)cc1N(C)CCN(C)C [Osimertinib (AZD9291)]	0.371 (inactive)
C=C(C)[C@@H]1CCC(C)=C[C@H]1C1=C(O)C(=O)C(CCCCC)=C(NCc2ccccc2)C1=O	1.39 (inactive)
NC(=O)/C(=C/n1cnc(-c2cc(C(F)(F)F)cc(C(F)(F)F)c2)n1)c1cncnc1 [Eltanexor (KPT-8602)]	0.767 (inactive)
Nc1nc(OCc2cc(Br)cs2)c2ncn(CCCCCCCCO[C@@H]3O[C@H](CO)[C@@H](O)[C@H](O)[C@H]3O)c2n1 [O6BTG-octylglucoside]	0.863 (inactive)
